A number with no mark means an inactive call.
The compounds below were run on Vero E6 infected with SARS-CoV-2 (assay: inhibition of SARS-CoV-2 cytopathic effect; higher = more antiviral protection, active = above 15). Details: 1 nM; 48 h.

Going from `c1ccc(-c2nn3c(c2-c2ccnc4cc(OCCN5CCOCC5)ccc24)CCC3)nc1` to `N[C@@H]1c2cccnc2[C@H](OC(=O)N2CCC(n3c(=O)[nH]c4ncccc43)CC2)CC[C@H]1c1cccc(F)c1F` [rimegepant], the “inhibition of SARS-CoV-2 cytopathic effect” value (“inhibition” below) rises from -0.68% to -0.34%.

Going from `COc1cc(N2CCC(N3CCN(C)CC3)CC2)ccc1Nc1ncc(Cl)c(Nc2ccccc2S(=O)(=O)C(C)C)n1` to `C[C@H](Nc1ncnc2nc[nH]c12)c1cc2cccc(Cl)c2c(=O)n1-c1ccccc1` [duvelisib], the “inhibition” value falls from -0.23% to -1.06%.

Going from `CCCCNC(=O)NS(=O)(=O)c1ccc(C)cc1` [tolbutamide] to `CCCCOc1ccc(C(=O)Nc2ccc(F)cc2F)cc1`, the “inhibition” value falls from 0.11% to -1.89%.

First: N#C/C(=C\c1ccc(O)c(O)c1)C(=O)NCCCCc1ccccc1
Second: O=C(O)[C@H](Cc1ccccc1)NCc1ccc(Cl)cc1
The “inhibition” value of the first is higher: 0.51% for the first, 0.28% for the second.

First: CC(C(=O)O)c1cccc(C(=O)c2ccccc2)c1 (stereo not given) [ketoprofen]
Second: COc1ccc2nc(NC(=O)Nc3ccccc3)sc2c1 [frentizole]
The “inhibition” value of the first is higher: -0.91% for the first, -3.36% for the second.

Going from `CCC(CC)Nc1nc(C)c(-c2ccc(OC(F)(F)F)cc2OC)nc1OC` to `CCC(CC)Nc1cc(C)nc(Oc2c(C)cc(C)cc2C)c1C`, the “inhibition” value falls from 1.38% to -0.56%.

Going from `O=C1C[C@@H](c2ccc(O)cc2)Oc2cc(O)ccc21` to `CC(C)c1ccc(CC(=O)N2CCC[C@@H](c3cccc(OC(C)(C)C(=O)O)c3)C2)cc1`, the “inhibition” value rises from -0.59% to 0.54%.

Going from `Cn1cc(-c2cnn3c(N)c(Br)c([C@@H]4CCCNC4)nc23)cn1` to `Cc1ccc2c(c1)[C@]13CCCC[C@@H]1[C@H](C2)N(C)CC3` [dimemorfan], the “inhibition” value falls from 0.61% to 0%.

Going from `O=C1NC(=O)[C@@]2(CCOc3ccc(F)cc32)N1` [sorbinil] to `CNC(=O)c1cc2c(cn1)[nH]c1ccccc12`, the “inhibition” value rises from -0.44% to 1.51%.

Compared with `C[C@](N)(Cc1ccc(O)c(O)c1)C(=O)O` [methyldopa], `O=C(O)c1cc(O)c(O)c(O)c1` [gallic-acid] is lower in “inhibition” value: -0.96% for the first, -1.87% for the second.

First: C[C@@H](CN)CC(=O)O [3-methyl-GABA]
Second: CC[C@H](C)C(=O)O[C@H]1C[C@H](O)C=C2C=C[C@H](C)[C@H](CC[C@@H](O)C[C@@H](O)CC(=O)O)[C@H]21
The “inhibition” value of the first is higher: 0.49% for the first, 0.27% for the second.

First: CC(C)(C)C(=O)OCOC(=O)[C@@H]1N2C(=O)[C@@H](NC(=O)[C@H](N)c3ccccc3)[C@H]2SC1(C)C [pivampicillin]
Second: CC1=C(C(=O)O)N2C(=O)[C@@H](NC(=O)[C@H](N)C3=CCC=CC3)[C@H]2SC1 [cephradine]
The “inhibition” value of the first is higher: 3.04% for the first, 0.46% for the second.

First: CC(C)c1onc(-c2c(Cl)cccc2Cl)c1COc1ccc(/C=C/c2cccc(C(=O)O)c2)c(Cl)c1
Second: CCCc1nc(C(C)(C)O)c(C(=O)O)n1Cc1ccc(-c2ccccc2-c2nnn[nH]2)cc1 [olmesartan]
The “inhibition” value of the first is lower: 0.86% for the first, 1.89% for the second.

Going from `C=CCc1cccc(/C=N/NC(=O)CN2CCN(Cc3ccccc3)CC2)c1O` to `Fc1ccc(-n2cc(CCCCN3CCC4(CC3)OCc3ccccc34)c3ccccc32)cc1` [siramesine], the “inhibition” value falls from 0.07% to 0.05%.

First: CNNCc1ccc(C(=O)NC(C)C)cc1 [procarbazine]
Second: CCCCN1CCCCC1C(=O)Nc1c(C)cccc1C (stereo not given) [bupivacaine]
The “inhibition” value of the first is lower: -1.55% for the first, 2.92% for the second.

Compared with `C[C@]12CC[C@@H]3c4ccc(O)cc4CC[C@H]3[C@@H]1CC[C@@H]2OC(=O)CCC1CCCC1` [estradiol-cypionate], `CC(=O)O[C@]1(C(C)=O)CC[C@H]2[C@@H]3C=C(C)C4=CC(=O)CC[C@]4(C)[C@H]3CC[C@@]21C` [megestrol-acetate] is higher in “inhibition” value: -1.71% for the first, -0.56% for the second.

Going from `O=C(c1ccc(-c2ccc(Cl)cc2)o1)N(Cc1ccccn1)c1ccc(N2CCNCC2)cc1` to `CCCCOC(=O)c1ccccc1Nc1cccc(C(F)(F)F)c1` [ufenamate], the “inhibition” value rises from -2.64% to 2.83%.

For `C[C@@H](O)[C@H]1C(=O)N2C(C(=O)O)=C(S[C@@H]3CN[C@H](CNS(N)(=O)=O)C3)[C@H](C)[C@H]12` [doripenem], the “inhibition” value was -0.14%.

— the supplement of paper PMC13380429
